# PubChem BioAssay AID1662 (Broad Institute, 2009)
# Out of some 300,000 compounds screened, about 4,000 (1.3%) were called active.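 The calls were made as follows: active = mean replicate score, as percent of positive control median, at least 50; inconclusive = mean below 50 but one replicate at or above 50; inactive = mean and every replicate below 50.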 The entries come from a sample that favours actives as a whole.
# Experiment: S. pyogenes SKKanGAS growth inhibitors in kanamycin, primary screen, streptokinase expression inhibitor project, SKKanGAS strain, BacTiter-Glo luminescence (AID 1662);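 also: strain carries kanamycin resistance gene driven by streptokinase promoter and grows in 40 µg/ml kanamycin; loss of luminescence reflects streptokinase promoter inhibition or plain growth inhibition; 0% = median of DMSO wells and 100% = positive control at its reference dose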
# Settings: 6 h, at 7.5 µM, stronger effect = higher value
row,Compound,inhibition
1,CCCCn1c(CCCNC(=O)CC)nc2ccccc21,-0.548% (inactive)
2,CCc1cc(=O)oc2c(C)c(OCC(=O)N3CC[C@@]4(O)CCCC[C@H]4C3)ccc12,-5.4% (inactive)
3,O=C(CN(CC1CCCO1)C(=O)CNS(=O)(=O)c1ccc(Cl)cc1)NCc1ccccc1 (configuration not stated),-3.12% (inactive)
4,CN(C)CCCN1C(=O)CSC1c1ccc([N+](=O)[O-])cc1 (configuration not stated),2.76% (inactive)
5,O=C(O)c1cccnc1Sc1ncnc2sc3c(c12)CCC3,-1.33% (inactive)
6,Cc1nc2c(-c3ccccc3)c(C)[nH]n2c(=O)c1Cl,18.8% (inactive)
7,COc1ccc(/C=N/Nc2cc(N3CCOCC3)nc(C)n2)c(OC)c1,14.3% (inactive)
8,COc1ccc(CC(=O)N/N=C/c2cc([N+](=O)[O-])cc(Br)c2O)cc1,61.6% (active)
9,Cc1cccc(NC(=O)C2CCN(C(=O)NC3CCCCC3)CC2)c1,3.22% (inactive)
10,COc1ccc2c(c1)CC[C@@H]1[C@@H]2CC[C@]2(C)C(=O)CC[C@@H]12,-7.32% (inactive)
11,COc1cc2cc(C(=O)N/N=C/c3cccc(OC)c3OC)[nH]c2cc1OC,2.92% (inactive)
12,CCOC(=O)N/N=C/c1cn(Cc2ccccc2Cl)c2ccccc12,6.39% (inactive)
13,Cn1c(-c2ccc(C(=O)c3ccccc3)s2)nc2ccccc21,-1.65% (inactive)
14,Cc1cc(C(=O)N2CCC(C(=O)O)CC2)c(C(F)(F)F)o1,-3.49% (inactive)
15,C=C(C)COc1ccc(-c2n[nH]c(C)c2-c2ccccc2)c(O)c1,62.3% (active)
16,O=C(NCc1cccnc1)Nc1cccc(NC(=O)NCc2cccnc2)c1F,-0.181% (inactive)
17,COc1ccc(-c2nn(-c3ccccc3)cc2/C=C2/SC(=S)N(CCCC(=O)O)C2=O)c(C)c1,46.2% (inactive)
18,COc1ccc(-c2cc(-c3ccc(N)cc3)nc(N)c2C#N)cc1OC,9.35% (inactive)
19,CCCCSc1nc2c(c(=O)n1CC)SC(C)C2 (configuration not stated),-4.67% (inactive)
20,Oc1c(Cl)cc(Cl)c(Cl)c1Cc1c(O)c(Cl)cc(Cl)c1Cl,109% (active)
21,CCCn1c(NC(=O)C23CC4CC(CC(O)(C4)C2)C3)nc2ccccc21,54.4% (active)
22,COC(=O)c1cc(OC)ccc1-c1ccc(OC)cc1,11% (inactive)
23,CCC(CC)c1nnc(NC(=O)C2CCN(C(=O)c3ccco3)CC2)s1,-3.32% (inactive)

row,Compound,inhibition
1,COc1ccccc1OCc1nc2ccccc2s1,21% (inactive)
2,Cc1cc(N2C(=O)C(=O)/C(=C(/O)c3ccccc3)C2c2cccc(Br)c2)no1 (configuration not stated),16.7% (inactive)
3,Cn1ccc(=Nc2ccc(NC(=O)c3ccc(N=c4ccn(C)c5ccc([N+](=O)[O-])cc45)cc3)cc2)cc1,75.8% (active)
4,O=[N+]([O-])c1ccc(NCCCO)c(C(F)(F)F)c1,0.29% (inactive)
5,CC(NS(=O)(=O)c1ccc(Br)cc1)C(=O)NCC1CCCO1 (configuration not stated),-0.664% (inactive)
6,Cc1nn(-c2ccccc2)c2sc(C(=O)N(Cc3ccco3)C(C)C(=O)NC(C)(C)C)cc12 (configuration not stated),6.98% (inactive)
7,CCCCC(=O)NNC(=S)NC(=O)C(c1ccccc1)c1ccccc1,85.9% (active)
8,NC(=O)C1CC(=O)N(c2ccc(OCC(=O)NCc3ccccc3)cc2)C1 (configuration not stated),1.49% (inactive)
9,CC1CCc2c(nc3ncnn3c2Nc2ccc(OC(F)(F)F)cc2)C1 (configuration not stated),2.5% (inactive)
10,CC1(C(=O)NNC(=S)NCC2CCCO2)CC1(Cl)Cl (configuration not stated),2.55% (inactive)
11,Cc1ccc(C(=O)O)cc1NC(=O)c1ccc(Cn2nc(C)c(Cl)c2C)o1,5.19% (inactive)
12,Cc1ccccc1NC(=O)CNc1ccccc1N1CCCCC1,9.21% (inactive)
13,CN(C)S(=O)(=O)c1cccc(-c2nn(-c3ccccc3)cc2/C=C2\SC(=S)N(CC(=O)O)C2=O)c1,25.2% (inactive)
14,Nc1nonc1-n1nnc(C(=O)N/N=C/c2ccccc2O)c1CN1CCCC1,-2.71% (inactive)
15,CCc1nnc(NC(=O)c2sc3nc(C)cc(COC)c3c2N)s1,8.09% (inactive)
16,Cc1cccc(C(=O)NC(=S)N(C)C2CCCCC2)c1,55.3% (active)
17,Cc1ccc(-n2[nH]c(C)c(/C=N/N3C(=O)c4cccc5cccc(c45)C3=O)c2=O)cc1,8.48% (inactive)
18,O=C(O)CCN(Cc1ccccc1)S(=O)(=O)c1c(Cl)cccc1Cl,8.43% (inactive)
19,COc1ccc(Cl)cc1NC(=O)CN(C)Cc1ccc(OC)c(OC)c1,19.7% (inactive)
20,CCOc1cc(N2CCOCC2)c(OCC)cc1NC(=O)c1cc(C)nc2ccccc12,6.5% (inactive)
21,COc1ccc(NC(=O)CCCC(=O)c2ccccc2)cc1,1.96% (inactive)
22,Cc1sc2nc(SCC(N)=O)n(C)c(=O)c2c1C,-2.36% (inactive)
23,CCOC(=O)C1=C(CCc2ccccc2)NC(=O)NC1c1ccc2ccccc2c1 (configuration not stated),19.2% (inactive)

row,Compound,inhibition
1,O=c1cc(C(F)(F)F)[nH]c(=O)n1C1CCCCC1,11.3% (inactive)
2,O=C(c1ccc(F)cc1)C1CCN(Cc2cn[nH]c2-c2ccccc2)CC1,-0.535% (inactive)
3,CCOc1ccc(C(=O)NC(=S)Nc2ccc(NC(=O)C(C)C)cc2)cc1[N+](=O)[O-],19.7% (inactive)
4,CCC(=O)N1CCN(c2ccccc2NC(=O)COc2cccc(C)c2C)CC1,5.73% (inactive)
5,COc1cccc(CNC(=O)c2nnn(CC(=O)Nc3cc(C)ccc3C)c2N)c1,11% (inactive)
6,O=[N+]([O-])c1cc(S(=O)(=O)Nc2cccc(Cl)c2)ccc1N=Nc1c(O)[nH]c2ccccc12,59.8% (active)
7,COC(=O)C1(C)NC(c2ccc(C)cc2)C2C(=O)N(c3ccc(F)cc3)C(=O)C21 (configuration not stated),0.707% (inactive)
8,O=C(COC(=O)c1cccc(Br)c1)Nc1cccc2c1C(=O)c1ccccc1C2=O,-1.24% (inactive)
9,O=C(NNc1ccccc1Cl)C(O)(c1cccc(C(F)(F)F)c1)c1cccc(C(F)(F)F)c1,98.2% (active)
10,Cc1ccc2c(c1)-c1c(ssc1=S)C(C)(C)N2C(=O)CN1C(=O)c2ccccc2C1=O,24.3% (inactive)
11,CC(C)c1nc2cc(C(=O)NC(C)c3cnn(C)c3)ccc2o1 (configuration not stated),-0.746% (inactive)
12,Cc1ccccc1NCC(=O)N/N=C\c1ccc([N+](=O)[O-])s1,7.47% (inactive)
13,CC(C)CC[n+]1ccn(C2=C([O-])c3ccccc3C(=O)/C2=N\S(=O)(=O)c2ccccc2)c1,62.6% (active)
14,NC(=O)c1ccc(NC(=O)COC(=O)c2c3c(nc4ccccc24)/C(=C\c2ccc4c(c2)OCO4)CCC3)cc1,64% (active)
15,COc1cc(NS(=O)(=O)c2ccc3ccccc3c2)c2ncccc2c1,85% (active)
16,O=C(Cc1ccc(S(=O)(=O)N2CCOCC2)s1)N1CCN(c2ccc(C(F)(F)F)cc2[N+](=O)[O-])CC1,3.49% (inactive)
17,O=C(/C=C/c1ccco1)Nc1cccc(-c2nc3ccccc3[nH]2)c1,16.2% (inactive)
18,NC(=O)Cn1cc(/C=N\NS(=O)(=O)c2ccccc2)c2ccccc21,-0.681% (inactive)
19,CCCCCCCCc1c(O)nc(-n2[nH]c(C)c(CCO)c2=O)[nH]c1=O,9.64% (inactive)
20,Cc1cc(C)c(C2C3=C(Nc4c2c(C)nn4-c2ccccn2)c2ccccc2C3=O)c(C)c1 (configuration not stated),57.1% (active)
21,Cn1ncc2c(NNC(=O)Cc3cccc4ccccc34)ncnc21,-0.379% (inactive)
22,CCNC(=O)c1cnn(-c2ccccc2)c1-c1ccccc1,-2.93% (inactive)
23,COc1ccccc1CNC(=O)CSc1nc(=O)n(Cc2ccncc2)c2c1CCC2,49.6% (active)

row,Compound,inhibition
1,COc1ccccc1NC(=S)N1CCN(c2ccc(F)cc2)CC1,-4.99% (inactive)
2,CN1CCC(CN)(N2CCN(c3ccccc3)CC2)CC1,-3.22% (inactive)
3,CC(=O)Nc1ccc(-c2csc(NC(=O)Nc3ccccc3)n2)cc1,0.751% (inactive)
4,COc1ccc(N2CCC(CNC(=S)Nc3c(C)cccc3C)C2)cc1 (configuration not stated),-4.36% (inactive)
5,O=C(NCCC1CCCCN1S(=O)(=O)c1ccc(Cl)cc1)C(=O)NCc1ccco1 (configuration not stated),-16.2% (inactive)
6,Cc1ccc(C2(c3ccc(C)cc3)NC(=O)N(Cc3c(C)noc3C)C2=O)cc1,4.44% (inactive)
7,C=CCn1c(SCC(=O)/C(C#N)=C(\C)N)nc2sc(C)c(C)c2c1=O,58.1% (active)
8,CCOc1cc(N2CCOCC2)c(OCC)cc1NC(=O)c1ccc(C)s1,-3.59% (inactive)
9,COc1cccc(CN(C)CC2CCCN(CCc3ccc(Cl)cc3)C2)c1OC (configuration not stated),-0.785% (inactive)
10,CCc1ccc(Oc2nc([N+](=O)[O-])nn2C)cc1,2.57% (inactive)
11,O=C(CN1C(=O)S/C(=C\c2ccccc2F)C1=O)NCCCn1ccnc1,2.35% (inactive)
12,O=C(Nc1ccccc1Cl)Nc1cccc2cccnc12,-4.43% (inactive)
13,Cc1cc(Cl)c2oc(C(=O)NC(C)c3ccncn3)c(C)c2c1 (configuration not stated),-5.52% (inactive)
14,NC(N)=N/N=C/c1ccc(OCc2ccc(Cl)cc2Cl)cc1,50.8% (active)
15,CC1CCc2[nH]c3ccc(C(=O)N(C)CC(=O)Nc4cccc(F)c4)cc3c2C1 (configuration not stated),-8.76% (inactive)
16,CCOc1cc(NC(=O)CCl)c(OCC)cc1NC(C)=O,-2.78% (inactive)
17,CCCC(=O)Nc1nc2ccc(NC(=O)c3cccnc3)cc2s1,-13.3% (inactive)
18,COc1cccc2sc(NNC(=O)c3nc4ccccc4s3)nc12,92.6% (active)
19,c1ccc(-c2cc3c(NCC4COc5ccccc5O4)ncnc3s2)cc1 (configuration not stated),74.2% (active)
20,O=C(NC(=S)Nc1cccc2c(O)cccc12)c1cccc(Br)c1,63.3% (active)
21,CN1C(=O)/C(=C\c2ccc(-c3ccccc3)o2)SC1=S,7.05% (inactive)
22,COc1cc(/C=N/Nc2nc3ccccc3s2)ccc1O,-7.58% (inactive)
23,Cc1cc(C)cc(OCC(=O)Nc2cc(NC(=O)COc3cc(C)cc(C)c3)cc(C(=O)O)c2)c1,26% (inactive)
